GBA enhancer – GBA activity enhancers in patient fibroblasts, primary screen, cell-based | L444P Gaucher fibroblasts, 4-MU-glucoside fluorescence, 3 days | Lysosomal acid glucosylceramidase (Homo sapiens), P04062 | activation, % at 10 µM | AID 784, 2007 | 30,000 compounds, 0.44% hits; in the data active = activation above about 65%
Target sequence (P04062 whole entry L483P): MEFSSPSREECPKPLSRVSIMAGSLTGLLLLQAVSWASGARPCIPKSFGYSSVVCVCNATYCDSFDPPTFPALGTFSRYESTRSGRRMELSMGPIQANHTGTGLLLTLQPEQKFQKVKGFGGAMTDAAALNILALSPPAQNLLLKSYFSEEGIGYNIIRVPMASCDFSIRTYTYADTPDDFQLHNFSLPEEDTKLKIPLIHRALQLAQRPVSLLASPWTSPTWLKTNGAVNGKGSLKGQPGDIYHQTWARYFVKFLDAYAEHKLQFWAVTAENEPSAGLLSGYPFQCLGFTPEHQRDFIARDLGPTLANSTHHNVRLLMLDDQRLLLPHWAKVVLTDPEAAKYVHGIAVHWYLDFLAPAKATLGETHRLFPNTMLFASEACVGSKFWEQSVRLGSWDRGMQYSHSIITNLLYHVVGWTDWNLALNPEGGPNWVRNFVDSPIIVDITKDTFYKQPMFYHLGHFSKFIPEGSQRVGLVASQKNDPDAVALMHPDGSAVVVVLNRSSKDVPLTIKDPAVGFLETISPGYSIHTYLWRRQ
Hits are given with their value; 0 = inactive. This is one part of a sample in which hits are shown more often than they occur.

SMILES | GBA enhancer
COCCCn1c(SCC(=O)OC2CCCCC2)nnc1-c1ccco1 | 65.7
CCOc1ccc(-c2noc(-c3ccncc3)n2)cc1OCC | 228
C=CCN1CCN(C(c2ccccc2)c2nnnn2CCC(C)C)CC1 (stereo unspecified) | 0
CCC(Sc1nc(C)cc(=O)[nH]1)C(=O)Nc1nnc(C)s1 (stereo unspecified) | 0
CNC(=O)c1cc2c(=O)n3cccc(C)c3nc2n(C(C)C)c1=N | 0
O=C(CN(C1CCCCC1)S(=O)(=O)c1ccc(Cl)cc1)NCc1ccncc1 | 0
COc1ccc(Cl)cc1C(=O)Nn1cnc2ccccc2c1=O | 0
COC(=O)c1ccc(COC(=O)c2ccc(-n3cnnn3)cc2)o1 | 0
CCOC(=O)c1nnc(-c2ccccc2)o1 | 0
CCC(Sc1nc(C)cc(=O)[nH]1)C(=O)Nc1nc2c(s1)CCCC2 (stereo unspecified) | 81
O=C(O)CN1CCN(Cc2ccc(F)cc2Cl)C1=O | 0
CCOC(=O)C1=C(N)OC2=C(C(=O)CCC2)C1c1ccccc1OCC (stereo unspecified) | 0
Cc1ccc(C)c(S(=O)(=O)Nc2ccc3scnc3c2)c1 | 0
Cc1ccc(C)c(NC(=O)C2CC=CCC2C(=O)O)c1 (stereo unspecified) | 0
COC(=O)CN1CCN(C(=O)c2ccc(F)cc2)c2ccccc2C1 | 106.0
Cn1c(=O)c2cc(NC(=O)c3ccccc3Cl)c(=O)oc2n(C)c1=O | 0
CCc1nc2ccccc2c(C(=O)OCC(=O)NCCCN2CCCC2=O)c1C | 0
Cc1cccn2c(=O)c(C=Nc3ccc(Cl)cc3)c(NCCO)nc12 | 67.6
CC(=O)Nc1cccc(NC(=O)C2CCCN2C(=O)Nc2ccc(C)cc2)c1 (stereo unspecified) | 80
O=C(c1ccc(F)cc1)N1CCN(Cc2ccccc2Br)CC1 | 0
C=C(C)Cn1c(NCCOC)nc2c1c(=O)[nH]c(=O)n2C | 0
COc1ccccc1NC(=O)C(C)NS(=O)(=O)c1ccccc1 (stereo unspecified) | 0
CC(=O)Nc1cccc(OCC(O)Cn2cnc3ccccc32)c1 (stereo unspecified) | 0
Cc1nc2ccccc2nc1OCC(=O)Nc1cc(C(F)(F)F)ccc1N1CCOCC1 | 0
CC(C)CC(C(=O)NCc1ccccn1)N1C(=O)c2ccccc2C1=O (stereo unspecified) | 0
SMILES | GBA enhancer
Cc1ccc(OCn2c(=O)sc3ccccc32)cc1 | 0
O=S(=O)(NCCc1csc(-c2ccccc2)n1)c1ccc2c(c1)OCCO2 | 0
CCOC(=O)N1CCC2(CC1)C(C#N)=C(N)Oc1c2c(C)nn1-c1cccc(Cl)c1 | 74
CC(OC(=O)c1cccs1)C(=O)NCc1cccs1 (stereo unspecified) | 0
COc1ccc(CN(Cc2cc3cccc(C)c3[nH]c2=O)C(=O)N(C)C)cc1 | 72.3
Cc1cccc2cc(CN(Cc3ccccc3)C(=O)N(C)C)c(=O)[nH]c12 | 0
C1CCN(c2nc(N3CCCCC3)nc(N3CCNCC3)n2)CC1 | 0
COCCCN1C(=O)C(=O)/C(=C(/O)c2ccc(C)cc2)C1c1ccccc1 (stereo unspecified) | 0
O=C(CSc1nnc(-c2ccccc2Br)o1)N1CCc2ccccc2C1 | 0
Nc1nonc1-n1nnc(C(=O)O)c1-c1cccs1 | 0
CC(C(=O)Nc1ccccc1-c1ccccc1)N1CCN(C(=O)c2ccco2)CC1 (stereo unspecified) | 0
CCOC(=O)C1CCN(C(=O)CCNC(=O)c2cc(OC)c(OC)c(OC)c2)CC1 | 0
CCn1c(SC(C)C(=O)OC)nnc1-c1c[nH]c2ccccc12 (stereo unspecified) | 0
N#CCc1ccc(NC(=O)Nc2cccc(Cl)c2)cc1 | 70.1
Cc1cccc(N(CC(=O)NC2CCCCC2)C(=O)c2c(C)noc2C)c1 | 0
O=C(CSc1ccccc1C(=O)NCCCN1CCCC1=O)NCc1ccco1 | 0
O=C(CN(Cc1ccccc1F)C(=O)Cn1nnc(-c2cccs2)n1)NCC1CCCO1 (stereo unspecified) | 0
Cc1ccc(CN(Cc2cc3cccc(C)c3[nH]c2=O)C(=O)N(C)C)cc1 | 0
O=C1OCCN1CCN(CN1C(=O)CCC1=O)CN1C(=O)CCC1=O | 0
CCOC(=O)C1=C(C)OC(N)=C(C#N)C1c1c(C)nn(-c2ccccc2)c1Cl (stereo unspecified) | 0
Cc1ccc2c(c1)C1OCCC1C1N2C(=O)C2C(C(=O)O)C3C=CC21O3 (stereo unspecified) | 0
COCCN1C(=O)C(=O)/C(=C(/O)c2cccc(S(=O)(=O)N(C)C)c2)C12C(=O)N(C)c1ccccc12 (stereo unspecified) | 0
N#Cc1ccc(CSc2nnc(-c3cnccn3)o2)cc1 | 0
O=C(CCN1C(=O)c2ccccc2S1(=O)=O)Nc1nc2c(s1)CCCC2 | 0
CCCC(=O)n1nc(-c2ccc(OC)cc2)nc1N | 0
SMILES | GBA enhancer
Cc1ccc2c3c(c(SCC(=O)Nc4nonc4C)nc2c1)CCCC3 | 0
CCN(CC)S(=O)(=O)c1ccc2c(c1)nc(SCC(=O)NC1CC1)n2-c1ccccc1OC | 0
O=C(CN1CCN(C(=O)c2ccccc2F)CC1)Nc1ccc(Br)cc1 | 0
Cc1ccc2c(c1)C1C=CCC1C(C(=O)O)N2 (stereo unspecified) | 0
Cc1cc2c(c(=O)n1C)C(Cc1ccccc1)C(C#N)=C(N)O2 (stereo unspecified) | 0
CCOC(=O)CCSc1nnc(-c2cccnc2)n1-c1ccccc1OC | 0
Cc1cccn2c(=O)c(C=Nc3ccccc3)c(NCCO)nc12 | 0
CCOc1cc(-c2noc(-c3ccncc3)n2)cc(Br)c1OC | 0
CCNC(=O)c1cc2c(=O)n3cccc(C)c3nc2n1C | 0
CCOC(=O)COc1ccc(-c2nnc(-c3ccccc3)o2)cc1 | 78.1
CC1CCC(C(=O)NC(C(=O)NCCCN2CCOCC2)C(C)C)CC1 (stereo unspecified) | 68
O=C(NCc1cccnc1)C1c2ccccc2C(=O)N1Cc1ccco1 (stereo unspecified) | 0
COC(=O)c1cn(NC(=O)c2ccncc2)c(=O)c2ccccc12 | 74.5
C=CCNC(=O)CCCOc1cc(C)ccc1C | 68.2
CCOC(=O)c1ccc(NC(=O)CSc2nnc(C)n2-c2ccccc2)cc1 | 0
COc1ccc(-n2nnc3c(SCC(=O)N4CCCc5ccccc54)ncnc32)cc1 | 0
COCCn1nnnc1C(c1ccc(Cl)cc1)N1CCSCC1 (stereo unspecified) | 0
CCN1C2=NCCCN2c2cc(C)c(C)cc21 | 0
Cn1c(-c2ccc(Br)o2)nc2ccccc21 | 0
COc1ccc(CNC(=O)c2cccc3c2C(=O)N(Cc2cccnc2)C3)cc1 | 0
C=CCNC(=O)CCCCC(=O)NCC=C | 0
O=C(O)CCCC(=O)Nc1ccc(Br)cc1C(=O)O | 0
CC1=C(C(=O)OCC2CCCO2)C(c2ccncc2)C2=C(CC(C)(C)CC2=O)N1 (stereo unspecified) | 0
O=C(C1CCN(S(=O)(=O)N2CCOCC2)CC1)N1CCN(c2ccccc2)CC1 | 0
Cn1cc(NC(=O)c2cc(NC(=O)c3cc(NC=O)cn3C)cn2C)cc1C(=O)NCCC(=N)N | 0
SMILES | GBA enhancer
Cc1nc(CNS(=O)(=O)c2ccc3c(c2)OCCO3)cs1 | 0
O=S(=O)(c1ccc(OCC(O)CN2CCc3ccccc3C2)cc1)N1CCOCC1 (stereo unspecified) | 0
COc1ccc(C2C(C#N)=C(N)N3C(=C2C#N)Sc2ccccc23)cc1 (stereo unspecified) | 0
Cc1ccc2c(c1)[C@H]1OCC[C@H]1[C@@H](c1ccncc1)N2 | 72.0
O=C(Nc1cc(C(F)(F)F)ccc1N1CCOCC1)c1cncc(Br)c1 | 0
COc1ccc(CC(NC(C)=O)C(=O)N2CCN(C(=O)Nc3ccc(Cl)cc3)CC2)cc1OC (stereo unspecified) | 0
C=CCn1c(-c2c[nH]c3ccccc23)n[nH]c1=S | 67
N/C(=N/O)c1nc(N2CCCCC2)nc(N2CCCCC2)n1 | 88.9
Cc1cc(NC(=O)CSc2nc3ccccc3[nH]2)no1 | 99.9
